Source: PubChem (National Center for Advancing Translational Sciences (NCATS))
Compounds with a hit are over-represented: about 10% of the library has one in this group of screens.
FLuc inh = inhibitors of firefly (Photinus pyralis) luciferase. P08659. purified P. pyralis luciferase, luminescence, biochemical. Potency, µM (top dose mostly 115 µM), actives largely listed as inhibitors. 76,000 compounds, 2.5% hits; also: nearly all actives have a fitted effect of over 65% in size
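Cell-free enzyme assay, 10nM P. pyralis luciferase, luciferin and ATP each at 10uM. Inhibition profiled over a 6-point titration, read as luminescence.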
3T3 cytotox = NIH 3T3 cell cytotoxicity | NIH 3T3 viability, CellTiter-Glo ATP luminescence, 48-72 h | Potency, µM (titrated, usually from 96.7 µM), for inactives: at the top dose activity change, negative = cytotoxicity, actives largely listed as inhibitors | 94,000 compounds, 4.3% hits | AID 1345082; also: nearly all actives have a fitted effect of over 55% in size
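Cytotoxicity is measured as loss of cellular ATP: NIH 3T3 cells (400/well) are exposed to compound for 48 or 72 hr at 37 °C, then CellTiter-Glo luminescence is imaged after 10 min at room temperature.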
NPR1 antag = human Npr1 receptor antagonism | P16066 | HEK293 hNpr1 GloSensor cGMP, ANP-stimulated luminescence | Potency, µM (doses to about 46.3 µM), inactives show at the top dose activity change, negative = inhibition, most hits filed as inhibitors | 76,000 compounds, 1.6% hits; calls by dose curve; also: nearly all actives have a fitted effect of over 60% in size
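Compound pre-incubated 30 min at room temperature on GloSensor-loaded HEK293 cells stably carrying hNpr1 and the pGS-40F cGMP biosensor. Stimulation uses hNppA at 0.1 nM final; luminescence is taken at baseline and 20 min post-agonist.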
GPT2 inhibitor = blocks human glutamate pyruvate transaminase 2; Q8TD30; Recombinant GPT2, coupled pyruvate oxidase/HRP Amplex Red fluorescence; Potency, µM (doses to about 57.7 µM), without a hit: at the highest dose activity change, negative = inhibition, hits mostly inhibitors; 100,000 compounds, 0.25% hits; AID 1671188; also: nearly all actives have a fitted effect of over 60% in size
Target sequence (Q8TD30 whole entry, looked up): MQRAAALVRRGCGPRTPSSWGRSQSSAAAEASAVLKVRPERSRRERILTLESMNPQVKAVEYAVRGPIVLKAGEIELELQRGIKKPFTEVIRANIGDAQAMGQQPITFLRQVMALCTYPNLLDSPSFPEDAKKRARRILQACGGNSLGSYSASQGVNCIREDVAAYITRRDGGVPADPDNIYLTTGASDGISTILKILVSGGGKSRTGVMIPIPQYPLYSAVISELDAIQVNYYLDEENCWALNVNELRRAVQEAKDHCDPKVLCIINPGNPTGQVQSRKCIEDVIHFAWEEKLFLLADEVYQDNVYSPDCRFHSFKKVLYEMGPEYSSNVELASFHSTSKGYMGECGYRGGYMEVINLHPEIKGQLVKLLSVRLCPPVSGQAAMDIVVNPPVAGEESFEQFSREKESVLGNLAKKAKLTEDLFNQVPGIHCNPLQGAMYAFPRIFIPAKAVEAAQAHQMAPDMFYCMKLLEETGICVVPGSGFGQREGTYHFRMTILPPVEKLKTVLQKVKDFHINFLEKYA
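Recombinant GPT2 (10ng/uL) with 250uM a-KG and 2mM L-alanine, 30 min at room temperature, in HEPES pH 7.5 buffer. Pyruvate detected by pyruvate oxidase/HRP/Amplex Red fluorescence after 30 min in the dark; AOA (50uM) as positive control.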
HEK293 tox = HEK 293 cell cytotoxicity. AID 1345083. Potency, µM (highest dose often 115 µM), inactives show at the top dose activity change, negative = cytotoxicity, usual class: inhibitors. HEK 293 viability, ATP luminescence (CellTiter-Glo), 48-72 h. 94,000 compounds, 6.6% hits; also: nearly all actives have a fitted effect of over 60% in size
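250 HEK 293 cells/well; compound by pintool; incubated 48 or 72 hr at 37 degree Celsius; CellTiter-Glo added, 10 min RT, luminescence imaged.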
An asterisk follows results filed as active; i = inactive; ? = inconclusive; · = no result given; ! = not confirmed by another sample; [ ] = remark or other dose. Unless noted, calls follow the shape of the dose curve; as a rule, active = well fitted curve in the direction sought with a large enough effect; inconclusive = small, poorly fitted or top-dose-only effect, or another doubt; inactive = no such curve, though single readings can be large; an effect the other way counts as inactive or inconclusive. % is scaled to controls: 0 for no effect and ±100 for the full control effect; potency is read from the fitted curve at half-maximal effect.

SMILES	FLuc inh	3T3 cytotox	NPR1 antag	GPT2 inhibitor	HEK293 tox
CC1(C)CC[C@]2(C(=O)O[C@@H]3O[C@H](CO)[C@@H](O)[C@H](O)[C@H]3O)CC[C@]3(C)C(=CCC4[C@@]5(C)CC[C@H](O[C@@H]6O[C@H](C(=O)O)[C@@H](O)[C@H](O[C@@H]7O[C@H](CO)[C@H](O)[C@H](O)[C@H]7O)[C@H]6O)C(C)(C)C5CC[C@]43C)C2C1 (stereo partly drawn)	·	·	·	-10%[17.1 µM]	·
O=C(C1CCCC1)N1CCc2nc(-c3ccccc3)nc(-c3ccc(Cl)cc3)c2C1	i	?	-13%	-3%	35µM*
CN(C)Cc1cc(CC2(NCc3ccc(F)cc3)COC2)no1	i	-1%[174 µM]	3%[70.6 µM]	i	-18%[172 µM]
COc1cc(F)ccc1-c1cc(C(=O)NCc2c(C)cc(C)[nH]c2=O)c2c(c1)ncn2C	?	25µM*	4%[70.6 µM]	-4%[88.5 µM]	?
O=C(c1ccc(Cl)cc1)N1CCC(n2cc(-c3ccc(OC(F)(F)F)cc3)[nH]c2=O)CC1	·	?	·	i	?
CC(Oc1cccc(Cl)c1)C(=O)N1CCN(c2cc(-c3cccs3)[nH]n2)CC1 (stereo not drawn)	i	?	?	-7%	35µM*
CN(C)c1ccc(C(=O)NC2CCCN(c3cc(-c4ccccc4)[nH]n3)C2)cc1 (stereo not drawn)	28µM*	?	-14%	-25%	?
Cc1cc2cc(-c3c(C)noc3C)nc(NC3CCN(C)CC3)c2o1	i	35µM*	4%[70.6 µM]	1%[88.5 µM]	100µM*
Cc1ccsc1C(=O)N1CCC[C@H](n2c(=O)n(CC3CC3)c3cccnc32)C1	i	?	-23%	i	25µM*
CCCc1nnc(C[C@@H]2C[C@@H](C(C)C)[C@H](CNc3cccnc3)C=C2C)o1	i	25µM*	-9%[70.6 µM]	10µM*	89µM*
CC(C)NC(=O)c1nc2cccnc2n(CCc2ccccc2)c1=O	·	?	·	i	20µM*
CC1(C)CCC2=C(O1)c1ccccc1C(=O)C2=O	·	·	·	3.4µM*!	·
O=C(Nc1cc(C2CC2)nn1-c1ccccc1)c1ccccc1F	·	?	·	i	?
CCN(Cc1ccccc1)C(=O)C1CCCN(C2CCN(C(=O)C3CC3)CC2)C1 (stereo not drawn)	i	i	5%	-10%	4%
Cc1noc(C)c1-c1cc2c(cc(-c3ccccc3)n2C)c(N2CCOCC2)n1	i	32µM*	0%[70.6 µM]	1%[88.5 µM]	56µM*
CCNC(=O)CCc1c(C)nn(-c2ccc(F)cc2)c1Oc1ccccc1F	i	?	-17%	i	?
COc1ccc(C(=O)NCCn2ccn3nc(-c4cccc(OC)c4)cc3c2=O)cc1	i	?	-24%	5%	?
O=C(NC1CCN(c2ccnc3ccnn23)CC1)c1cncc(Br)c1	·	-33%	·	5%	?
Cn1c(C(=O)Nc2ccc(N3CCOCC3)cc2)cc2c1CCN(Cc1ccccc1)C2	i	-22%	-1%	22µM*	-20%
COCCN[C@@H]1C[C@@H]2c3[nH]c4ccccc4c3C[C@@H](C(=O)OC)N2[C@H](c2ccccc2)C1	?	32µM*	?	5%[88.5 µM]	28µM*
CCCc1nnc(C[C@@H]2C[C@@H](C(C)C)[C@H](CN3CCN(c4ncccn4)CC3)C=C2C)o1	i	?	2%	i	40µM*
COc1ccccc1Nc1ccnc(N2CCC(NC(=O)c3ccc(F)cc3)CC2)n1	·	-28%	·	i	-29%
CCNC(=O)N1C[C@@H](F)[C@@H](OCc2nc3ccc(C)cc3[nH]2)C1	63µM*	3%[138 µM]	3%[70.6 µM]	-1%[88.5 µM]	1%[172 µM]
COc1ncccc1-c1cc(C(=O)NCC2CCOCC2)c2c(c1)ncn2C	i	?	0%[70.6 µM]	?	-17%[172 µM]
Cc1nc(C)c(-c2ccc(C3CCC(CC(=O)O)CC3)cc2)nc1C(N)=O (stereo not drawn)	·	·	·	i	·
SMILES	FLuc inh	3T3 cytotox	NPR1 antag	GPT2 inhibitor	HEK293 tox
CNc1cc(C2CC(NC(=O)NCCc3ccccc3F)C2)nc(N)n1 (stereo not drawn)	i	-21%	0%	-3%	-5%
O=C(c1ccccc1F)N1CCN(C(=O)c2nc3cccnc3n(Cc3ccccc3)c2=O)CC1	·	-12%	·	3%	4%
O=C(CN1C(=O)NC(c2ccc(Cl)cc2)C2=C1COC2=O)Nc1cccc(Br)c1 (stereo not drawn)	?	?	?	-10%	20µM*
CN1C(=O)c2sccc2N(C)c2nc(Nc3ccc(S(N)(=O)=O)cc3)ncc21	·	·	·	i	·
COc1ccccc1-c1ccc(CN2CCCCC2C(=O)NCc2cccc(F)c2)cc1 (stereo not drawn)	·	?	·	·	32µM*!
COCc1nc(CCNC(=O)c2cnn3c(C)c(Cc4ccccc4Cl)c(C)nc23)no1	i	?	0%	i	?
CCc1nc2c(c(-c3ccc(Cl)cc3)n1)CN(Cc1cccc3ccccc13)CC2	i	32µM*	0%	i	79µM*
CN1CCOC(c2ccccc2)c2ccccc2C1 (stereo not drawn)	·	·	·	-3%	·
COc1cccc(CN2CCc3c(cc(C(=O)Nc4cccc(C)c4C)n3C)C2)c1	22µM*	?	6%	?	40µM*
O=C(c1ccccc1Cl)N1CCC2(CC1)CC(=O)N(c1ccccc1)c1ccccc1O2	i	?	-6%	-5%	79µM*
COc1ccccc1-c1cccc(CN2CCCC(C(=O)NCCc3ccc(F)cc3)C2)c1 (stereo not drawn)	·	32µM*	·	-1%	?
COCCN1C(=O)CCC2(C(=O)NCCN(C)C3CCCCC3)CCCC=C12 (stereo not drawn)	?	-30%	-20%	1%	?
CC(C)CN1C(=O)c2ccccc2C(C(=O)Nc2nncs2)C12CCCC2 (stereo not drawn)	i	-17%	-2%	-9%	?
C=CCO[C@@H]1CCN2C(=O)c3cc(-c4ccccc4)ccc3NC(=O)[C@H]12	i	-26%[174 µM]	-9%[70.6 µM]	i	-26%[172 µM]
CCOC(=O)C1CCN(C(=O)c2cn3cc(-c4cccc(OC)c4)sc3n2)CC1	·	?	·	-3%	?
COc1ccc(-c2nc(C3CC3)nc3c2CN(C(=O)c2ccccc2F)CC3)cc1	·	28µM*	·	i	-10%
O[C@@H]1C[C@@H](c2nc(-c3ccccc3)no2)N(Cc2ncc[nH]2)C1	22µM*	-10%[174 µM]	3%[70.6 µM]	-5%[88.5 µM]	-8%[172 µM]
COCCN1CCC2(CCC1=O)CCN(C(=O)Nc1cc(C)ccc1OC)CC2	·	-34%	·	-2%	2%
C=C1CC[C@H]2[C@@](C)(CCC(OC3OC(CO)C(O)C(O)C3O)[C@@]2(C)CO)C1C(=O)CC1=CCOC1=O (stereo partly drawn)	·	·	·	i	·
Cc1cccc(CCNC(=O)c2coc(COc3cccc(F)c3F)n2)n1	i	-27%	-16%	-11%	-21%
CCN(C(=O)Cn1cccc1-c1nc(-c2ccc(OC)c(F)c2)no1)c1ccccc1	i	?	-3%	-3%	45µM*
O=c1n(-c2ccc([N+](=O)[O-])cc2)nc2n1CCN(CC1CC1)C2	?	?	?	-12%[88.5 µM]	35µM*
Cc1ccc(-c2nnc3ccc(NCCN(C)C)nn23)nc1	i	?	0%[70.6 µM]	-11%[88.5 µM]	0%[172 µM]
O=c1c(O)c(-c2ccc(O)c(O)c2)oc2cc(O)cc(O)c12	·	·	·	14µM*!	·
O=C(c1ccccn1)N1CCCC(C(=O)N2CCCC(c3nc4ncccc4[nH]3)C2)C1 (stereo not drawn)	·	2%	·	i	-6%
CCCc1nnc(C[C@@H]2C[C@@H](C(C)C)[C@H](CN3CCN(C(C)=O)CC3)C=C2C)o1	i	-12%[174 µM]	-6%[70.6 µM]	-2%[88.5 µM]	100µM*
